Screen size: about 420,000 compounds; about 64,000 (15%) were called active. About 27% were inconclusive and are not listed. The call rests on the fitted dose curve; in most records, active means well fitted inhibition curve with a large enough effect; inconclusive means small, poorly fitted or top-dose-only effect; inactive means flat fitted curve, though single readings scatter. These entries were drawn from the full list. Where a call stands in place of a potency, no number is given.

The source of these data is PubChem BioAssay AID686978 (National Center for Advancing Translational Sciences (NCATS), 2013).
Potency means the concentration at half of the fitted maximal effect.

A short description of the assay: qHTS for Inhibitors of human tyrosyl-DNA phosphodiesterase 1 (TDP1): qHTS in cells in absence of CPT. Further: nearly all actives have a fitted effect of over 55% in size. As to conditions: DT40 Tdp1-/- hTDP1 cells, no CPT, ATP luminescence, 48 h; activity change, negative = growth inhibition: at 46.2 µM (top of the series). The procedure, abridged: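 Growth of hTDP1-complemented DT40 Tdp1-knockout cells is measured by ATP luminescence after at least 48 hr compound exposure at 37 °C, with DMSO substituting for the 20 nM CPT used in the parallel screen.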
As for `O=c1c2ccccc2ncn1CCc1ccncc1`, the Potency result was “inactive”.

Turning to `OCCCNc1nccc(-c2cc(Nc3cccc(Cl)c3)ncn2)n1`, the Potency is 0.731 µM (active).

For the compound `CS(=O)(=O)N1CCCCC1c1cc(C(=O)NCc2ccccc2)no1` (stereo unspecified), the Potency entry was “inactive”.

Consider `CCC(=O)c1ccc(OCC(=O)OCC(=O)NC2CCCCCC2)cc1`, for which the Potency result is “inactive”.

In the case of `Nc1ncnc2c1ncn2[C@@H]1O[C@H](C(=O)NCC(F)(F)F)[C@@H](O)[C@H]1O`, the Potency entry was “inactive”.

In the case of `CCc1ccc(OCC2c3cc(OC)c(OC)cc3CCN2C(C)=O)cc1` (stereo unspecified), the Potency was 13 µM (active).

Regarding `Cc1cnc(-n2ncc(C(=O)N3CCN(C(C)C)CC3)c2-c2ccco2)nc1-c1ccc(F)cc1`, the Potency result was “inactive”.

For `N#Cc1ccsc1NC(=O)CN1CCN(S(=O)(=O)c2cc(Cl)ccc2Cl)CC1`, the Potency is 20.6 µM (active).

Turning to `O=C(NCCCn1ccnc1)C(=O)c1cn(CC(=O)N2CCCCCC2)c2ccccc12`, the Potency entry was “inactive”.

Take `CN(C)/C=C(/C(=O)c1ccc(Cl)cc1)S(=O)(=O)c1ccccc1`: the Potency result was “inactive”.

As to `COc1ccc(-n2c(=O)c(C)nc3cnc(N4CCOCC4)nc32)cc1`, the Potency result was “inactive”.

For `O=C(COC(=O)CSc1ccccc1)Nc1ccc(F)cc1F`, the Potency entry was “inactive”.

Turning to `COc1ccc(CCNC(=O)COC(=O)Cc2ccccc2F)cc1`, the Potency result is “inactive”.

For the compound `COc1ccc(Cc2nnc(SCC(=O)c3cccc([N+](=O)[O-])c3)n2C)cc1`, the Potency entry was “inactive”.

Consider `Cn1c(=O)n(C)c2cc(S(=O)(=O)Nc3ccc(F)cc3)ccc21`, for which the Potency was 20.6 µM (active).

Take `C=CCOc1ccc(Cl)cc1CNCCCN1CCOCC1`: the Potency entry is “inactive”.

As to `COc1cccc(NC(=O)c2ccc(S(=O)(=O)N(C)C)cc2)c1`, the Potency result was “inactive”.

For the compound `COc1ccc(C(=O)Nc2c(N)nc(SCC(=O)N3CCC(C)CC3)[nH]c2=O)cc1OC`, the Potency entry was “inactive”.

Take `COc1cccc(CNC(=O)CCc2nc(-c3ccc(C)cc3)no2)c1`: the Potency entry was “inactive”.

With `Cc1ccc(S(=O)(=O)c2ccc(Cl)cc2)cc1S(=O)(=O)NC(C(=O)O)C(C)C` (stereo unspecified), the Potency result was “inactive”.

`CCN(CC)S(=O)(=O)c1ccc(N2CCOCC2)c(C(=O)O)c1`: the Potency entry was “inactive”.

For the compound `c1csc(-c2nnc(COc3ncnc4sccc34)o2)c1`, the Potency entry is “inactive”.

Take `COc1ccc2nc(C)cc(Nc3cccc(C(=O)O)c3)c2c1`: the Potency result is “inactive”.

Take `CC(C)(C)C(=O)N(Cc1ccccc1)c1ccccn1`: the Potency result is “inactive”.

With `O=C(Nc1cccnc1)c1ccc2c(c1)OCO2`, the Potency entry was “inactive”.

Turning to `CCCNC(=O)C1(C)CCN1C(=O)Cc1ccc(-c2ccccc2)cc1` (stereo unspecified), the Potency was 9.2 µM (active).

Regarding `COc1ccc(C(C(O)C(=O)c2c[nH]c3ccccc23)N2CCN(c3ccccc3)CC2)cc1` (stereo unspecified), the Potency was 25.9 µM (active).

With `CC(=O)c1ccc(OCCN2CCOCC2)cc1`, the Potency result was “inactive”.

Regarding `O=C1CCCc2c1nc(-c1cccc(Cl)c1)n2O`, the Potency entry was “inactive”.

For `COc1ccc(N(CC(=O)Nc2cc(OC)ccc2OC)S(=O)(=O)c2c(C)noc2C)cc1`, the Potency is 23.1 µM (active).

In the case of `COc1cccc(N2CC(NC(=O)/C=C\c3ccccc3)CC2=O)c1` (stereo unspecified), the Potency entry is “inactive”.

On to `O=C(Nn1cc(C(=O)N2CCN(c3ccccc3F)CC2)c2ccccc2c1=O)c1cnccn1`, for which the Potency is 13 µM (active).

Regarding `CCOC(=O)c1cccc(NS(=O)(=O)c2cn(C)c(C)n2)c1`, the Potency entry is “inactive”.

`COCCn1nnnc1C(c1cc2ccc(OC)cc2[nH]c1=O)N1CCc2ccccc2C1` (stereo unspecified): the Potency result is “inactive”.

Consider `O=C(CN1C(=O)COc2ccc(Cl)cc21)N1CCOCC1`, for which the Potency entry was “inactive”.

Take `CCN(CC(=O)NCc1cccs1)C(=O)c1cccc(S(=O)(=O)Nc2ccccc2OC)c1`: the Potency entry is “inactive”.

`O=C(COC(=O)CCc1c[nH]c(=O)[nH]1)Nc1ccccc1Cl`: the Potency entry was “inactive”.

In the case of `CCCC(=O)N(CCc1ccccc1)Cc1nc2ccccc2c(=O)[nH]1`, the Potency result is “inactive”.

In the case of `COc1cccc2c(O)cc(=O)n(C)c12`, the Potency result is “inactive”.

On to `COc1cccc(CNn2cn[nH]c2=S)c1OCc1ccccc1`, for which the Potency entry was “inactive”.

Consider `CC(C)C[C@@H](COCc1ccc(Cl)cc1)N1CCN(C(=O)c2ccc(Cl)cc2Cl)CCC1=O`, for which the Potency is 16.4 µM (active).

In the case of `O=C(c1c(F)cccc1Cl)N1CCN(c2ccccn2)CC1`, the Potency entry was “inactive”.

Turning to `CN(C)S(=O)(=O)c1ccc(NC(=O)N2CCOCC2)cc1`, the Potency result is “inactive”.

Regarding `CCCn1nc(C(=O)N2CCCc3ccccc32)c2ccccc2c1=O`, the Potency was 18.4 µM (active).

Take `CCN(CC(=O)NC1CCS(=O)(=O)C1)c1nc(-c2cccnc2)nc2ccccc12` (stereo unspecified): the Potency entry was “inactive”.

For `CCOC(=O)CNc1nc2ccccc2n2c(C)nnc12`, the Potency entry was “inactive”.

In the case of `COc1ccc(CCNC(=O)C(=O)NCC2CCNCC2)cc1OC`, the Potency result was “inactive”.

Consider `Cc1ccc(C(=O)NC(=S)NCCN2CCOCC2)cc1`, for which the Potency entry is “inactive”.

In the case of `CN1CCc2nc(SC(C(=O)O)c3ccccc3)c(C#N)c(-c3cccs3)c2C1` (stereo unspecified), the Potency entry was “inactive”.

As for `C#CC(C)(C)NC(=O)CSc1nc2c(c(=O)n(C)c(=O)n2C)n1CCCC`, the Potency result is “inactive”.

On to `CSCCC(NC(=O)c1ccco1)C(=O)OCC(=O)Nc1ncc(Cl)c(C)c1Cl` (stereo unspecified), for which the Potency entry is “inactive”.

Take `CCn1c(SCC(=O)NC2CCCC2)nnc1-c1ccoc1C`: the Potency result was “inactive”.

Regarding `CCN(CC)S(=O)(=O)c1cccc(C(=O)NCC(=O)OCC(=O)NCc2ccccc2)c1`, the Potency entry is “inactive”.

Take `CC1CCN(C(=O)c2cccc(S(=O)(=O)N3CCCc4ccccc43)c2)CC1`: the Potency is 11.6 µM (active).

For the compound `COc1ccc(CNC(=O)c2cc3c(=O)[nH]c4ccc(C)cc4c3s2)c(OC)c1`, the Potency was 20.6 µM (active).

Take `CC(C)C(NC(=O)c1cccc(S(=O)(=O)N2CCOCC2)c1)C(=O)NCCc1ccccn1` (stereo unspecified): the Potency result is “inactive”.

As to `OCCN1CCN(c2ncnc3c2ncn3[C@H]2CN(Cc3ccco3)C[C@@H](CO)O2)CC1`, the Potency entry is “inactive”.

Take `CC1(C(=O)NCc2ccccc2)CN(S(C)(=O)=O)CC(=O)N1CC(F)(F)F` (stereo unspecified): the Potency entry is “inactive”.

Take `C[C@@H](O)c1nc2ccccc2n1N`: the Potency result is “inactive”.

With `CCCS(=O)(=O)N1CCC(C(=O)NCCCN(C)Cc2ccccc2)CC1`, the Potency result is “inactive”.

On to `CCCC(=O)Nc1ccc2oc(-c3ccc(O)c(Br)c3)nc2c1`, for which the Potency result is “inactive”.

For `O=[N+]([O-])c1ccccc1/C=C/CN1CCCC(CO)C1` (stereo unspecified), the Potency result is “inactive”.

As for `Nc1c(Cl)cc(S(N)(=O)=O)cc1S(N)(=O)=O`, the Potency result is “inactive”.

Take `CC(C)N(C(=O)[C@H]1C[C@H](CC(=O)NC(C)(C)C)C(=O)N2CCc3c([nH]c4ccc(Cl)cc34)[C@]12C)C(C)C`: the Potency was 6.51 µM (active).

With `COc1cc(F)ccc1-c1cc(C(=O)NCC2CCCCC2)[nH]n1`, the Potency result was “inactive”.

Regarding `Cc1[nH]n(-c2ccccc2)c(=O)c1/C=N/NC(=O)c1ccoc1C`, the Potency is 1.84 µM (active).

Regarding `O=C(Nc1nnc(SCc2ccc(Cl)cc2Cl)s1)C1COc2ccccc2O1` (stereo unspecified), the Potency result is “inactive”.

As for `CCc1nnc(NC(=O)CSc2nnnn2-c2cccc(C(C)=O)c2)s1`, the Potency entry was “inactive”.

With `Cn1c(-c2ccc(F)cc2)cnc1SCC(=O)NNC(=O)Cc1ccccc1`, the Potency entry was “inactive”.

In the case of `CC1=C(C(=O)OCC(C)C)C(c2ccc(OCc3ccccc3)cc2)N2C(=O)CCSC2=N1` (stereo unspecified), the Potency was 16.4 µM (active).

In the case of `CC(=O)Nc1ccc2nc(NC(=O)CS(=O)(=O)c3ccc(F)cc3)sc2c1`, the Potency entry was “inactive”.
